This passage reports binding signal results from PMC11574364.

Some targets named below: HUR (Homo sapiens, UniProt Q15717); PABPC4L (Homo sapiens, UniProt P0CB38); snRNP B2 (Homo sapiens, UniProt P08579); YTHDC1 (Homo sapiens, UniProt Q96MU7); snRNP A (Homo sapiens, UniProt P09012); SLIRP (Homo sapiens, UniProt Q9GZT3); SF3B6 (Homo sapiens, UniProt Q9Y3B4); SFRS9 (Homo sapiens, UniProt Q13242).
What all share (assay): protein domain microarray probed with biotinylated miRNA; Domain array: 20 mM Tris-HCl pH 7.4, 200 mM KCl, 0.2 mM EDTA, 0.05% NP40, 2 ug/ul heparin, overnight 4 C. ORF array: PBS pH 7.0 with RNase inhibitor, 100 ng RNA; high values mean tight binding
What all share (settings): ssRNA

Chain of SF3B6 (Q9Y3B4 whole entry, the tested form may be a part): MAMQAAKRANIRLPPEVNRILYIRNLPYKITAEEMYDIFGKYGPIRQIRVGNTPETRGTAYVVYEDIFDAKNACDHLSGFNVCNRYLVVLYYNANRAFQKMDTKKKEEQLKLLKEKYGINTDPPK
Chain of SFRS9 (Q13242 whole entry, the tested form may be a part): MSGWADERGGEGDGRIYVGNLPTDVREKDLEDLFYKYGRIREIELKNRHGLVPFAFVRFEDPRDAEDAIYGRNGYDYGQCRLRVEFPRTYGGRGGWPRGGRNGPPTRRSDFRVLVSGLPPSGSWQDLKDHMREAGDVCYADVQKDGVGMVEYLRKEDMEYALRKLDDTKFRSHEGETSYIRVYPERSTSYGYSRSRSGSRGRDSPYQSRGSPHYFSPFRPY
Chain of HUR (Q15717 whole entry, the tested form may be a part): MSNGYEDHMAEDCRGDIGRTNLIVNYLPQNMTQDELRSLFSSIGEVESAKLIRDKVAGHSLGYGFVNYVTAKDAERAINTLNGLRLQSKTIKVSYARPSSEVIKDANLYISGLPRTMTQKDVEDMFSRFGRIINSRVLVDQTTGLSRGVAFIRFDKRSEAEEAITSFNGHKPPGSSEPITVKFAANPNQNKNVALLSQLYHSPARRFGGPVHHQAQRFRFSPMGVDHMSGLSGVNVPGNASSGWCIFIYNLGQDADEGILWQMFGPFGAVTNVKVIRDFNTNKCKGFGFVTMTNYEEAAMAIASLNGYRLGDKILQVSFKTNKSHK
Chain of PABPC4L (P0CB38 whole entry, the tested form may be a part): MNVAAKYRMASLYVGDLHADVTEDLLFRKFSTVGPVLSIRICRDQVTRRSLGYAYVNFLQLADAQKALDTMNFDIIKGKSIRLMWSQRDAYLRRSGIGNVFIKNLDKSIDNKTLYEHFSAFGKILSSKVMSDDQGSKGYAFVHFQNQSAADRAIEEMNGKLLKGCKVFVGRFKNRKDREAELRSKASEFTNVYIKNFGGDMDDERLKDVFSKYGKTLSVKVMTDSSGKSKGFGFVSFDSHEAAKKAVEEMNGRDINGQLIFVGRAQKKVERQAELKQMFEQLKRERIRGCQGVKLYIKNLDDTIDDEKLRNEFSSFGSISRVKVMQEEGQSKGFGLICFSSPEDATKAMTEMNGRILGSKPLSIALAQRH
Chain of snRNP B2 (P08579 whole entry, the tested form may be a part): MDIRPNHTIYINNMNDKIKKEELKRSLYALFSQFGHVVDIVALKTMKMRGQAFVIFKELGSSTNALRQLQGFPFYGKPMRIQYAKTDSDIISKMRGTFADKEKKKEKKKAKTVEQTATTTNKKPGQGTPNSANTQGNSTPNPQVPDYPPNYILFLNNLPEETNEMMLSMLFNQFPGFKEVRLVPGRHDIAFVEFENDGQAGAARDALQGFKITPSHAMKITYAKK
Chain of snRNP A (P09012 whole entry, the tested form may be a part): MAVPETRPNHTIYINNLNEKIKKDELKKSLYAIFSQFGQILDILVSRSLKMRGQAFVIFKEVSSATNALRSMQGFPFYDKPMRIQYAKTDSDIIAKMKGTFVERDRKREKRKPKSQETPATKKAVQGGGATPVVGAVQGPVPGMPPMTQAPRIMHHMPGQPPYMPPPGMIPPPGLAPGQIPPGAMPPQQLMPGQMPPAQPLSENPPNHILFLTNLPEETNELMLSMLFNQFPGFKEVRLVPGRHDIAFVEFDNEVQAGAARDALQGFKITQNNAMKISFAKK

Consider UGAGGUAGUAGGUUGUAUGGUU, for which the binding signal came out at 1165 ± 9.92 fluorescence intensity with HUR; 506 ± 42.2 fluorescence intensity with PABPC4L; 184 ± 4.53 fluorescence intensity with snRNP B2; 122.4 ± 0.332 fluorescence intensity with YTHDC1; 372 ± 10.2 fluorescence intensity with snRNP A; 107 ± 4.07 fluorescence intensity with SLIRP. The binding signal with SF3B6 is 136 ± 26.8 fluorescence intensity; with SFRS9 it was 343 ± 5.06 fluorescence intensity.

With UGAGGUAGUAGGUUGUAUAGUU, the binding signal is 477 ± 14 fluorescence intensity with HUR; 129 ± 51.7 fluorescence intensity with PABPC4L; 43.98 ± 0.219 fluorescence intensity with snRNP B2; 25.3 ± 0.502 fluorescence intensity in the test with YTHDC1; 28 ± 0.686 fluorescence intensity with snRNP A; 32.41 ± 0.262 fluorescence intensity in the test with SLIRP. Further, the binding signal with SF3B6 was determined as 31.6 ± 1.95 fluorescence intensity; with SFRS9 it was 37.9 ± 10.5 fluorescence intensity.

For the sequence UGAGGUAGUAGGUUGUGUGGUU, the binding signal with HUR amounted to 1300 ± 85.7 fluorescence intensity; with PABPC4L, 523 ± 82.5 fluorescence intensity; with snRNP B2 it was 296 ± 33.8 fluorescence intensity; with YTHDC1, 179 ± 8.44 fluorescence intensity; with snRNP A, 236.6 ± 1.37 fluorescence intensity; with SLIRP, 232 ± 20.1 fluorescence intensity. Besides, the values for the binding signal with SF3B6 and in the test with SFRS9 were 282 ± 3.13 fluorescence intensity and 580 ± 35.6 fluorescence intensity, respectively.

Turning to AGAGGUAGUAGGUUGCAUAGUU, the binding signal with HUR is 1350 ± 50 fluorescence intensity; with PABPC4L, 466 ± 20.9 fluorescence intensity; in the test with snRNP B2, 147 ± 5.66 fluorescence intensity; in the test with YTHDC1, 80.4 ± 1.63 fluorescence intensity; in the test with snRNP A, 342 ± 6.74 fluorescence intensity; with SLIRP, 104 ± 2.51 fluorescence intensity. For the same sequence, the binding signal with SF3B6 was 117.8 ± 0.707 fluorescence intensity; in the test with SFRS9, 273 ± 31 fluorescence intensity.

As to UAGCUUAUCAGACUGAUGUUGA, the binding signal in the test with HUR amounted to 219 ± 16.5 fluorescence intensity; with snRNP B2, 24.4 ± 2.86 fluorescence intensity; with snRNP A it was 25.3 ± 14.1 fluorescence intensity; with SLIRP, 24.4 ± 1.37 fluorescence intensity; with SFRS9, 54.9 ± 6.63 fluorescence intensity.

CAGUGCAAUGAUGAAAGGGCAU: the binding signal was determined as 652.6 ± 4.58 fluorescence intensity with HUR; 380 ± 28.5 fluorescence intensity with PABPC4L; 164 ± 16.3 fluorescence intensity with snRNP B2; 64.9 ± 3.94 fluorescence intensity in the test with YTHDC1; 224 ± 14.6 fluorescence intensity with snRNP A; 55.4 ± 6.36 fluorescence intensity with SLIRP. The binding signal with SF3B6 was 58.7 ± 1.9 fluorescence intensity; in the test with SFRS9, 370 ± 18.4 fluorescence intensity.
